Where “and” joins values, the source holds several entries; their conditions need not be identical. Identical values can stand only once. About 5,700 (36%) of roughly 16,000 compounds were called active. Roughly 24% stayed inconclusive and do not appear here. Some of the results follow. A number with no mark means an inactive call. Calls follow the shape of the dose curve; as a rule, active = well fitted curve in the direction sought with a large enough effect; inconclusive = small, poorly fitted or top-dose-only effect, or effect the other way; inactive = no such curve, though single readings can be large or run the other way.
Biological target: Cytochrome P450 1A2 (Homo sapiens) (UniProt P05177)
Sequence (P05177 whole entry, looked up): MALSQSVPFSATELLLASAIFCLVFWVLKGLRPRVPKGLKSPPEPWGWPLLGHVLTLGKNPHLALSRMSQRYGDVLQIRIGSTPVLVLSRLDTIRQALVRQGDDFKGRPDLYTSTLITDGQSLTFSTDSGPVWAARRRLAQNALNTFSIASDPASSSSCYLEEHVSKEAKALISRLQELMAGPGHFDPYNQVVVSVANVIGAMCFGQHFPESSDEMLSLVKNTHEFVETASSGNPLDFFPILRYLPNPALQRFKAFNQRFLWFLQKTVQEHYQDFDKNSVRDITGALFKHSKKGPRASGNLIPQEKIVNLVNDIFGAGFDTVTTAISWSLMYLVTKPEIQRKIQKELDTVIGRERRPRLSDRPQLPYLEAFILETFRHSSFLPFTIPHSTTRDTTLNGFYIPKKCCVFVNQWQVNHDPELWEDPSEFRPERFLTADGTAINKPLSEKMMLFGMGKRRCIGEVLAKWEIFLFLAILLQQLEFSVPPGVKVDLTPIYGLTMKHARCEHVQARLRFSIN
Experiment: Cytochrome panel assay with activity outcomes
Details: recombinant CYP, pro-luciferin dealkylation, luminescence, p450-cyp1a2; series mostly up to 57.1 µM; activity, negative = inhibition: at the top concentration
% is scaled to controls: 0 for no effect and ±100 for the full control effect.

| Structure (SMILES) | activity, negative = inhibition | AC50 |
| --- | --- | --- |
| O=[N+]([O-])c1ccc2nc(-c3ccc(Cl)cc3)n(OCc3ccccc3)c2c1 |  | 2.51 µM (active) |
| Cc1noc(NS(=O)(=O)c2ccc(N/C=C/C(=O)c3ccc4c(c3)OCO4)cc2)c1C |  | 12.6 µM (active) |
| C#CCCCO/N=C1/C[C@@H](O)[C@@H](O)[C@@H]2[C@H]3C(=O)N(c4ccc(F)cc4F)C(=O)[C@@H]3CC[C@H]12 | -9.85% [at 11.4 µM] |  |
| O=C(c1ccncc1)N1CCC2(CC1)CCN(c1ccccc1)CC2 | -23.6% |  |
| CS(=O)(=O)c1nc(-c2ccccc2)cc(-c2ccccc2)c1C#N |  | 0.891 µM (active) |
| COC(=O)N1CCC2(CCN(Cc3nccs3)CC2)CC1 | -3.62% |  |
| CN(C)c1ccc(N=Cc2nc(-c3ccccc3)oc2O)cc1 |  | 0.398 µM (active) |
| c1cc(NNc2cccc(-c3nn[nH]n3)c2)cc(-c2nn[nH]n2)c1 | -15.5% [at 2.29 µM] |  |
| O=C(CN1CCN(c2ccc(Cl)cc2)CC1)Nc1cccc(F)c1 |  | 12.6 µM (active) |
| C[N+](C)(C)CC[N+]1(C)Cc2c(Cl)c(Cl)c(Cl)c(Cl)c2C1 | -15.9% |  |
| c1ccc2c(c1)nnn2CN1CCOCC1 | -8.08% [at 11.4 µM] |  |
| CNc1ncnc2ccc(-c3ccccc3CN(C)C)cc12 |  | 3.16 µM (active) |
| COc1cccc(NC(=S)NN2CCN(C)CC2)c1 | -5.77% |  |
| CCOc1cccc(/C(O)=C2/C(=O)C(=O)N(Cc3ccco3)C2c2ccncc2)c1 (stereo not drawn) |  | 25.1 µM (active) |
| COc1ccccc1CN1CCCC2(CCN(S(C)(=O)=O)CC2)C1 | -4.29% |  |
| CCN1C(=O)[C@H]2[C@@H]3[C@H](O)[C@H](O)CC(=O)[C@H]3CC[C@H]2C1=O | -11.3% [at 11.4 µM] and -4.71% [at 11.4 µM] |  |
| NCCSS(=O)(=O)CCN | -17.1% [at 2.29 µM] |  |
| O=C(CSCc1ccc(Cl)cc1)Nc1nccs1 |  | 0.178 µM (active) |
| COc1cccc(C2=NOC(C(=O)Nc3cccnc3)C2)c1 (stereo not drawn) |  | 10 µM (active) |
| CCCN(C(=O)Cc1nc(N)n[nH]1)C1(C(=O)Nc2ccccc2C)CCCCC1 | -8.95% |  |
| CN(C)c1ccc(-c2nccc(NCc3cccs3)n2)cc1 |  | 0.398 µM (active) |
| COC(=O)c1sccc1-c1ccc(C(=O)Nc2cccc(Cl)c2)o1 |  | 1.41 µM (active) |
| CNC[C@H](O)[C@H](O)[C@H](O)[C@H](O)CO | -4.07% [at 25.6 µM] |  |
| CN(C)c1cc[n+](CC(=O)Nc2cc(C(F)(F)F)ccc2Cl)cc1 | -18.9% |  |

| Structure (SMILES) | activity, negative = inhibition | AC50 |
| --- | --- | --- |
| O=C1[C@H]2[C@H]3[C@H](O)[C@H](O)C/C(=N/OC[C@@H](O)COCc4ccco4)[C@H]3CC[C@@H]2C(=O)N1C[C@@H]1CCCO1 | -17.3% [at 11.4 µM] |  |
| CCC/C=C(\CCC)C(NC(=O)c1cccs1)c1ccc(C(=O)OC)cc1 (stereo not drawn) |  | 5.01 µM (active) |
| Cc1nc(SCc2cccc(Oc3ccccc3)c2)n[nH]1 |  | 17.8 µM (active) |
| CO/N=C(\C(=O)N[C@@H]1C(=O)N2C(C(=O)O)=C(COC(N)=O)CS[C@@H]12)c1ccco1 | -6.52% [at 25.6 µM] |  |
| NCCNc1ncnc2ccc(Cl)cc12 |  | 1 µM (active) |
| O=C(c1ccco1)N1CCC2(CC1)CCN(C(c1ccccc1)c1ccccc1)CC2 | -6.96% |  |
| Cc1ccc(S(=O)(=O)/C(C#N)=C/c2c(N3CC(C)OC(C)C3)nc3ccccn3c2=O)cc1 (stereo not drawn) | -4.89% |  |
| Cc1cccc(C(=O)N/N=C/c2ccc(OCC(=O)N3CCCCC3)cc2)c1 | -9.71% |  |
| COc1cc(C2C(=O)N(C3CCCC3)CC(=O)N2Cc2ccco2)ccc1OC(C)C (stereo not drawn) | -9.22% |  |
| CN(Cc1ccco1)c1ncnc2ccc(-c3ccoc3)cc12 |  | 2.51 µM (active) |
| CN(C)CCn1c(=O)n(Cc2ccco2)c(=O)c2c3c(sc21)CCCCC3 |  | 2.24 µM (active) |
| Cn1cnc([N+](=O)[O-])c1SCC(=O)O | -9.68% [at 11.4 µM] |  |
| N[C@@H](C(=O)O)c1ccc(C(=O)O)c(O)c1 | -18.4% |  |
| COc1cccc(Cn2c(=O)c(-c3cccs3)nc3cnc(OC)nc32)c1 |  | 3.16 µM (active) |
| O=C(CCN1C(=O)c2ccccc2C1=O)Oc1ccc2ccccc2c1 |  | 17.8 µM (active) |
| Cc1ccc(-n2c(C)cc(/C=C(\C#N)C(=O)NCC3CCCO3)c2C)cc1 (stereo not drawn) |  | inactive |
| Cc1cccc(C)c1NC(=O)CS(=O)CC(=O)Nc1ccc(F)cc1F (stereo not drawn) | -14.2% |  |
| CCOC(=O)c1ccc(NC(=O)C2CCCO2)cc1 (stereo not drawn) |  | 2.51 µM (active) |
| c1ccc(-c2ccc(N3CC4(CCNCC4)C3)cc2)cc1 |  | 15.8 µM (active) |
| CC1(C)SC(=S)N(Cc2ccc3c(c2)OCO3)C1N(O)C(=O)NC1CCCCC1 (stereo not drawn) | -27.1% |  |
| COC(=O)c1sc2ncccc2c1OCc1c(Cl)cccc1Cl |  | 0.158 µM (active) |
| CN(C)Cc1cc(O)c(O)c(CN(C)C)c1 | -8.6% [at 11.4 µM] |  |
| COCCNc1ncnc2ccc(-c3ccc(N(C)C)cc3)cc12 |  | 0.251 µM (active) |
| Oc1oc(-c2ccccc2)nc1C=Nc1ccccc1 |  | 0.316 µM (active) |

| Structure (SMILES) | activity, negative = inhibition | AC50 |
| --- | --- | --- |
| CC(CCc1ccccc1)NC(=O)C(=O)NCCO (stereo not drawn) | -14% |  |
| O=c1cc(-c2ccccc2)oc2cc(O)c(O)c(O)c12 |  | 0.501 µM (active) |
| COc1cccc(-c2cncnc2NCc2cccs2)c1 |  | 1.26 µM (active) |
| N/N=C1/c2ccccc2N[C@H]1OC(=O)Nc1cccc(Cl)c1 |  | 0.794 µM (active) |
| C[C@@H]1O[C@@H](n2cc(F)c(=O)[nH]c2=O)[C@H](O)[C@@H]1O | -4.19% |  |
| COC(=O)C/C=C\[C@@H](C)[C@@H](/C=N\OC[C@@H](O)COCc1ccco1)OC | -1.53% [at 11.4 µM] |  |
| O=C(OCc1ccccc1)/C(=C/c1ccc(Cl)cc1)NC(=O)c1ccccc1Cl |  | 0.891 µM (active) |
| COc1ccc(OCC(=O)NNC(=O)c2ccc(-c3ccccc3)cc2)cc1 | -1.81% |  |
| O=C(O)c1cc(-c2ccncc2)nc2ccccc12 | -9.92% [at 11.4 µM] |  |
| CC(NC(=O)Cc1ccc(F)cc1)c1ccccc1 (stereo not drawn) | -20.4% |  |
| COC(=O)c1c(NC(=O)CC2Nc3ccccc3NC2=O)sc(C)c1C (stereo not drawn) |  | 10 µM (active) |
| C/C(CCN1CCCc2nc(C)c(C)cc21)=N\O[C@@H](C)CN1CCCCc2nc(C)c(C)cc21 | 2.64% [at 11.4 µM] |  |
| COc1ccc(C2C3=C(CC(C)(C)CC3=O)Oc3ncn(CC(C)C)c(=N)c32)cc1 (stereo not drawn) | -4.33% |  |
| O=C(O)c1ccc(C(=O)O)c(C(=O)O)c1.[NH-][C@@H]1CCCC[C@@H]1[NH-].[Pt] | -19% [at 11.4 µM] |  |
| CN(C)C(=O)c1ccc(-c2cncnc2NCCc2cnc[nH]2)cc1 |  | 12.6 µM (active) |
| Cc1nc2ncnn2c(C)c1CCC(=O)Nc1ccc(S(=O)(=O)N2CCCCCC2)cc1 | -36% |  |
| CCN(CC)S(=O)(=O)c1ccc(C(=O)Nc2ncn(Cc3ccccc3)n2)cc1 | -10.7% |  |
| CCC(=O)Nc1ccc(C(=O)NNC(=O)c2cccs2)cc1 | 13.6% |  |
| CCCCC/C=C\C[C@H](O)/C=C\c1cccc(C[C@H](O)CCCCO)n1 | -3.33% |  |
| Clc1ccc(Cl)c(Nc2ccnc(SCc3ccccc3)n2)c1 |  | 0.501 µM (active) |
| O=S1(=O)C=C(N2CCOCC2)c2ccccc21 |  | 14.1 µM (active) |
| Cc1nn(C(C)C(=O)Nc2sc3c(c2C#N)CCCC3)c(C)c1[N+](=O)[O-] (stereo not drawn) |  | 3.55 µM (active) |
| CCOC(=O)c1oc2nc(CC(C)C)c3c(c2c1N)CCC3 |  | 0.891 µM (active) |
| N=c1n(-c2ccccc2)c(O)cc(=O)n1-c1ccccc1 | -4.91% |  |

| Structure (SMILES) | activity, negative = inhibition | AC50 |
| --- | --- | --- |
| CN(CCCNC(=O)C1CCC(=O)N1Cc1ccccc1Cl)c1ccccc1 (stereo not drawn) | -7.82% |  |
| c1cncc(-c2cc(NCc3cccs3)ncn2)c1 |  | 1 µM (active) |
| CN(Cc1ccco1)c1ncncc1-c1cccc(NS(C)(=O)=O)c1 |  | 15.8 µM (active) |
| CCOC(=O)N/N=C\c1ccc([N+](=O)[O-])o1 |  | 12.6 µM (active) |
| O=C(O)Cc1ccc(NC(=O)C2CCCCC2C(=O)O)cc1 (stereo not drawn) | -4.46% |  |
| COc1ccc(NC(=O)c2cccs2)c([N+](=O)[O-])c1 |  | 3.16 µM (active) |
| CNc1cc(-c2ccccc2C(F)(F)F)ncn1 |  | 15.8 µM (active) |
| CCN1CCN(CCC(=O)Nc2cccc(OC)c2)CC1 | 3.85% |  |
| COc1ccc(O[C@H]2C=C[C@@H](c3ccccc3)O[C@@H]2CON=C(C)C)cc1 | -2.27% [at 11.4 µM] |  |
| O=C1C[C@@H](O)[C@@H](O)[C@H]2[C@@H]3C(=O)N(Cc4ccccc4)C(=O)[C@@H]3CC[C@H]12 | 7.93% [at 11.4 µM] and -5.24% [at 11.4 µM] |  |
| O=C(NCc1ccccc1)C(c1ccncc1)N(C(=O)c1csnn1)C1CC1 (stereo not drawn) | -5.19% |  |
| O=C1[C@H]2[C@H]3[C@H](O)[C@H](O)C/C(=N/OC[C@@H](O)COCc4ccco4)[C@@H]3CC[C@@H]2C(=O)N1Cc1ccccc1 | 11.1% [at 11.4 µM] |  |
| CN(C)c1ncc2ncc(=O)n(CCC#N)c2n1 |  | 12.6 µM (active) |
| COC(=O)c1cc2c(ccn2-c2ccc(F)cc2)n1CC(C)C |  | 0.501 µM (active) |
| CC1=C(C)/C(=N\OC(=O)/C=C/c2ccccc2)C=CC1=O |  | 14.1 µM (active) |
| O=C(Nc1ccc2nc(-c3ccc(Br)o3)[nH]c2c1)c1ccco1 |  | 3.55 µM (active) |
| O=C(Cc1ccc(Cl)cc1)N1CCN(C(=O)c2ccco2)CC1 | -13.2% |  |
| COc1ccccc1NC(=O)C(C/C=C(\C)Cl)C(C)=O (stereo not drawn) |  | 12.6 µM (active) |
| COCCNc1nc(SCc2ccccc2)nc2sc3c(c12)CCC3 |  | 1 µM (active) |
| O=c1cnc2cnc(Oc3cccc(Cl)c3)nc2n1C[C@H]1CCCO1 |  | 5.01 µM (active) |
| OCC1CCCN(Cc2ccc(-c3ccccc3)cc2)C1 (stereo not drawn) | -18.3% |  |
